These results are taken from publication PMC8384837, “Expanding the binding specificity for RNA recognition by a PUF domain”.

Where a chain is given by its changes, count along the chain named.

Common to all, as to assay: yeast three-hybrid, YBZ-1, SC-Leu-His + 0.5 mM 3-AT, 4 days
Details in all cases: tags: N-Gal4 AD-HA kept; label: inside an RPR1-promoter hybrid RNA with tandem MS2 sites; ssRNA

Experiment [1] concerns the target PUM1 PUF domain R3-RVR (Homo sapiens, UniProt Q14671 828-1176, C935R;R936V;Q939R). The procedure, abridged: (§1)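 Each repeat of the Pumilio-1 PUF domain was randomized at its three base-contacting residues, and these libraries were co-expressed from a centromeric plasmid with matching RNA elements in strain YBZ-1. After four days on SC-Leu (input) or SC-Leu-His + 0.5 mM 3-AT (selection), the repeat regions were PCR-amplified and Illumina-sequenced. The interaction score compares variant frequency between input and selection as a log change, computed in log2 with a pseudocount of 1 for absent variants.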

In experiment [2] the target is PUM1 PUF domain R1-SRR (Homo sapiens, UniProt Q14671 828-1176, Q867R). The method in brief:
as §1

Experiment [3] deals with PUM1 PUF domain R1-GVR (Homo sapiens, UniProt Q14671 828-1176, S863G;R864V;Q867R). The procedure, abridged:
as §1

The target of experiment [4] is PUM1 PUF domain R7-KGG (Homo sapiens, UniProt Q14671 828-1176, S1079K;N1080G;E1083G). The procedure, abridged:
as §1

Experiment [5] concerns the target PUM1 PUF domain R7-LPT (Homo sapiens, UniProt Q14671 828-1176, S1079L;N1080P;E1083T). The procedure, abridged: as §1
Experiment [6] deals with T1, PUM1 PUF domain R6-SWE (Homo sapiens, UniProt Q14671 828-1176, N1043S;Y1044W;Q1047E).
T1 sequence: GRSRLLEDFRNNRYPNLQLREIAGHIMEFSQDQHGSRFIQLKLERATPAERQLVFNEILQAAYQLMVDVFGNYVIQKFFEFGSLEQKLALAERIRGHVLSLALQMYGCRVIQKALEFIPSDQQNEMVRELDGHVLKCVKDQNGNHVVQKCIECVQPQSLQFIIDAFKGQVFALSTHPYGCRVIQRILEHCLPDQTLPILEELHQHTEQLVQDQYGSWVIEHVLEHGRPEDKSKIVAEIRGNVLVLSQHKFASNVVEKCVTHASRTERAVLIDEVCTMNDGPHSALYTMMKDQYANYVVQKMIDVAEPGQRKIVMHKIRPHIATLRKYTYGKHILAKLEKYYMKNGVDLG
The procedure, abridged: as §1

The target of experiment [7] is PUM1 PUF domain R4-AFP (Homo sapiens, UniProt Q14671 828-1176, N971A;H972F;Q975P). The method in brief: as §1
Sequence of PUM1 PUF domain R4-AFP (Q14671 828-1176 N971A/H972F/Q975P): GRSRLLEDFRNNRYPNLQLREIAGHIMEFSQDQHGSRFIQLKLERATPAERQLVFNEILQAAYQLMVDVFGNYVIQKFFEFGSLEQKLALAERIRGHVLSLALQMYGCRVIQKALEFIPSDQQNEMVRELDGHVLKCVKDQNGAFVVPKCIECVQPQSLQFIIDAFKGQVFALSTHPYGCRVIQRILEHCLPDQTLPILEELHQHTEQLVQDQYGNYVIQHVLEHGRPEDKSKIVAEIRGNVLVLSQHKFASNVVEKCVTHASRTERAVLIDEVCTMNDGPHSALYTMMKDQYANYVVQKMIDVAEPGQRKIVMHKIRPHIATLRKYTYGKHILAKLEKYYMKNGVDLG
Experiment [8] addresses PUM1 PUF domain R4-VNA (Homo sapiens, UniProt Q14671 828-1176, N971V;H972N;Q975A). The method in brief: as §1
The target of experiment [9] is PUM1 PUF domain R5-KQT (Homo sapiens, UniProt Q14671 828-1176, C1007K;R1008Q;Q1011T). The method in brief: as §1
Sequence of PUM1 PUF domain R5-KQT (Q14671 828-1176 C1007K/R1008Q/Q1011T): as the sequence (Q14671 828-1176 N971A/H972F/Q975P) above, with A144N, F145H, P148Q, C180K, R181Q, Q184T counted along it
In experiment [10] the target is PUM1 PUF domain R5-QGR (Homo sapiens, UniProt Q14671 828-1176, C1007Q;R1008G;Q1011R). The procedure, abridged: as §1
Experiment [11] concerns the target PUM1 PUF domain R5-ATR (Homo sapiens, UniProt Q14671 828-1176, C1007A;R1008T;Q1011R). The method in brief: as §1
In experiment [12] the target is PUM1 PUF domain R5-DMR (Homo sapiens, UniProt Q14671 828-1176, C1007D;R1008M;Q1011R). The method in brief:
as §1

The target in experiment [13] is PUM1 PUF domain R5-KYR (Homo sapiens, UniProt Q14671 828-1176, C1007K;R1008Y;Q1011R). The procedure, abridged:
as §1

For experiment [14], the target named is PUM1 PUF domain R8-RCK (Homo sapiens, UniProt Q14671 828-1176, N1122R;Y1123C;Q1126K). The method in brief:
as §1

Experiment [15] deals with PUM1 PUF domain R8-SYR (Homo sapiens, UniProt Q14671 828-1176, N1122S;Q1126R). The method in brief:
as §1

In experiment [16] the target is T2, PUM1 PUF domain R6-FRL (Homo sapiens, UniProt Q14671 828-1176, N1043F;Y1044R;Q1047L).
T2 sequence: T1 sequence with S216F, W217R, E220L
The method in brief:
as §1

Experiment [17] addresses PUM1 PUF domain R3-GWD (Homo sapiens, UniProt Q14671 828-1176, C935G;R936W;Q939D). The method in brief:
as §1

Experiment [18] has as its target T3, PUM1 PUF domain R6-GWC (Homo sapiens, UniProt Q14671 828-1176, N1043G;Y1044W;Q1047C).
T3 sequence: T1 sequence with S216G, E220C
The procedure, abridged:
as §1

On to “GGCUAGAACUAGUGGAUCCCCCGGCGCCCGGCGGCUCGAGCCCGGGUAAGUGUAAUUAGUCUGCAUGCCGCCGGGCGCCAUGCCUGCAGGUCGACUCUAGAAAACAUG”, for which the binding signal in experiment [1] is 4.85 log2 enrichment (interaction score).

As for “GGCUAGAACUAGUGGAUCCCCCGGCGCCCGGCGGCUCGAGCCCGGGUAAGUGUAAAUUGUCUGCAUGCCGCCGGGCGCCAUGCCUGCAGGUCGACUCUAGAAAACAUG”, the binding signal in [2] is 1.58 log2 enrichment (interaction score); in experiment [3] it was 2.24 log2 enrichment (interaction score).

Consider “GGCUAGAACUAGUGGAUCCCCCGGCGCCCGGCGGCUCGAGCCCGGGUAAGUUUAAAUAGUCUGCAUGCCGCCGGGCGCCAUGCCUGCAGGUCGACUCUAGAAAACAUG”, for which the binding signal in experiment [4] was 2.69 log2 enrichment (interaction score); in [5] it was 3.22 log2 enrichment (interaction score).

“GGCUAGAACUAGUGGAUCCCCCGGCGCCCGGCGGCUCGAGCCCGGGUAAGUGGAAAUAGUCUGCAUGCCGCCGGGCGCCAUGCCUGCAGGUCGACUCUAGAAAACAUG”: the binding signal in experiment [6] was 4.47 log2 enrichment (interaction score).

“GGCUAGAACUAGUGGAUCCCCCGGCGCCCGGCGGCUCGAGCCCGGGUAAGUGUACAUAGUCUGCAUGCCGCCGGGCGCCAUGCCUGCAGGUCGACUCUAGAAAACAUG”: the binding signal in [7] was 6.13 log2 enrichment (interaction score); in experiment [8], 1.65 log2 enrichment (interaction score).

Regarding “GGCUAGAACUAGUGGAUCCCCCGGCGCCCGGCGGCUCGAGCCCGGGUAAGUGUCAAUAGUCUGCAUGCCGCCGGGCGCCAUGCCUGCAGGUCGACUCUAGAAAACAUG”, the binding signal in experiment [9] was 4.51 log2 enrichment (interaction score); in [10], 3.22 log2 enrichment (interaction score); in experiment [11], 3.13 log2 enrichment (interaction score); in experiment [12] it was 3.01 log2 enrichment (interaction score); in experiment [13], 2.48 log2 enrichment (interaction score).

Take “GGCUAGAACUAGUGGAUCCCCCGGCGCCCGGCGGCUCGAGCCCGGGUAAGCGUAAAUAGUCUGCAUGCCGCCGGGCGCCAUGCCUGCAGGUCGACUCUAGAAAACAUG”: the figures for the binding signal in [14] and in experiment [15] were 2.23 log2 enrichment (interaction score) and 4.37 log2 enrichment (interaction score), respectively.

With “GGCUAGAACUAGUGGAUCCCCCGGCGCCCGGCGGCUCGAGCCCGGGUAAGUGUAAAUAGUCUGCAUGCCGCCGGGCGCCAUGCCUGCAGGUCGACUCUAGAAAACAUG”, the binding signal in [7] is 3.88 log2 enrichment (interaction score); in experiment [16], 2.93 log2 enrichment (interaction score); in experiment [9], 2.17 log2 enrichment (interaction score); in [15], 4.42 log2 enrichment (interaction score); in experiment [17], 5.07 log2 enrichment (interaction score); in [18], 2.76 log2 enrichment (interaction score).
